25 compounds from PubChem BioAssay (Tox21) can be followed below.

Inconclusive results are not listed. Active and inactive are the calls of the source. Unless noted, calls follow the shape of the dose curve; as a rule, active = well fitted curve in the direction sought with a large enough effect in the repeat runs; inconclusive = weak or mixed curves; inactive = no such curve, though single readings can be large; an effect the other way counts as inactive or inconclusive.

Assay [1] in a line: qHTS assay to identify aromatase inhibitors - cell viability counter screen (AID 743084).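 Also: cells stimulated with testosterone during compound exposure; nearly all actives have a fitted effect of over 55% in size.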
For assay [2], the target named is Aryl hydrocarbon receptor (Homo sapiens) (UniProt P35869). As to the kind of experiment: qHTS assay to identify small molecule that activate the aryl hydrocarbon receptor (AhR) signaling pathway (AID 743085). Also: nearly all actives have a fitted effect of over 15% in size. Also: potency is read from the fitted curve at half-maximal effect.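 As to activation: HG2L7.5c1 human HepG2 liver cells with stably integrated DRE-driven firefly reporter; series mostly up to about 70 µM.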 A digest of the protocol: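 AhR agonist activity is inferred from enhanced light output of a DRE-controlled firefly luciferase reporter in HepG2 cells, measured with ONE-Glo following 24 h treatment at 37C.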

Assay [3] in a line: qHTS assay to identify small molecule that activate the aryl hydrocarbon receptor (AhR) signaling pathway - cell viability counter screen (AID 743086). Also: series mostly up to about 70 µM; nearly all actives have a fitted effect of over 45% in size. A digest of the protocol: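 Cytotoxicity counter screen: CellTiter-Fluor signal (30 min, 37 C) in 4000 HepG2 cells/well carrying the DRE-luciferase reporter, following 24 h compound exposure at 37 C.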
In assay [4] the target is Peroxisome proliferator-activated receptor gamma (Homo sapiens) (UniProt P37231). The assay is described as follows: qHTS assay to identify small molecule agonists of the peroxisome proliferator-activated receptor gamma (PPARg) signaling pathway (AID 743094; active = well fitted activation curve with a large enough effect in the signal ratio in the repeat runs, not every such curve was filed as active; the % refers to the signal ratio). In short, it runs like this: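 Cell-based bla reporter, HEK293H background, PPARg-driven UAS. Pre-incubation 5 h, 37C, 5% CO2. Compound 17 h, 37C. Substrate 1 h RT; fluorescence.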

The target is the same in assay [5]. The assay is described as follows: qHTS assay to identify small molecule antagonists of the peroxisome proliferator-activated receptor gamma (PPARg) signaling pathway (AID 743191; calls by dose curve; also: series mostly up to about 63 µM; nearly all actives have a fitted effect of over 30% in size). A digest of the protocol: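 Beta-lactamase reporter under UAS control in HEK293H PPARg-bla cells; compound treatment 17 h at 37C. Read-out: fluorescence intensity after 1 h room-temperature incubation with LiveBLAzer B/G FRET substrate.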

Assay [6] can be described thus: qHTS assay to identify small molecule antagonists of the peroxisome proliferator-activated receptor gamma (PPARg) signaling pathway - cell viability counter screen (AID 743194). Also: nearly all actives have a fitted effect of over 55% in size. In short, it runs like this:
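Viability was measured as CellTiter-Glo luminescence in GeneBLAzer PPARg UAS-bla HEK293H cells. These cells had been exposed 17 h at 37 C to compounds together with rosiglitazone at 50 nM final, with the beta-lactamase readout taken in the same wells.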

The nature of assay [7]: qHTS assay for small molecule agonists of the antioxidant response element (ARE) signaling pathway (AID 743202; active = well fitted activation curve with a large enough effect in the signal ratio in the repeat runs, not every such curve was filed as active; the % refers to the signal ratio; also: potency is read from the fitted curve at half-maximal effect). A digest of the protocol: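 Beta-lactamase reporter activity, read as fluorescence intensity, reflects ARE/Nrf2 pathway induction in HepG2 cells after 16 h compound exposure at 37 C; substrate loading was 2 h at room temperature.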
Assay [8] is described as follows: qHTS assay for small molecule agonists of the antioxidant response element (ARE) signaling pathway - cell viability counter screen (AID 743203; calls by dose curve; also: nearly all actives have a fitted effect of over 55% in size). A digest of the protocol:
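Measured in the same wells as the beta-lactamase ARE reporter, this read-out is CellTiter-Glo luminescence from HepG2 ARE-bla cells given compounds for 16 hrs.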

The nature of assay [9]: qHTS assay for small molecule activators of the heat shock response signaling pathway - cell viability counter screen (AID 743209). Also: nearly all actives have a fitted effect of over 50% in size. A digest of the protocol: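 Same-well multiplex: after 2.5 h room-temperature incubation with LiveBLAzer B/G substrate and fluorescence reading, CellTiter-Glo reagent was added to HSE-bla HeLa cells that had received compound for 5 h at 37 C; luminescence read after 30 min.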

A short description of assay [10]: qHTS assay for small molecule activators of the heat shock response signaling pathway (AID 743210; active = well fitted activation curve with a large enough effect in the signal ratio in the repeat runs, with a control signal flat, not every such curve was filed as active; the % refers to the signal ratio;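 also: HeLa cells with beta-lactamase reporter driven by heat shock elements; series mostly up to about 63 µM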). A digest of the protocol:
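Fluorescence from a cleaved B/G FRET substrate (2.5 h, room temp) reports HSE-driven beta-lactamase in HeLa cells treated 5 h at 37 C with DMSO-dissolved compounds.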

Sequence of Aryl hydrocarbon receptor (Homo sapiens) (P35869 whole entry, looked up): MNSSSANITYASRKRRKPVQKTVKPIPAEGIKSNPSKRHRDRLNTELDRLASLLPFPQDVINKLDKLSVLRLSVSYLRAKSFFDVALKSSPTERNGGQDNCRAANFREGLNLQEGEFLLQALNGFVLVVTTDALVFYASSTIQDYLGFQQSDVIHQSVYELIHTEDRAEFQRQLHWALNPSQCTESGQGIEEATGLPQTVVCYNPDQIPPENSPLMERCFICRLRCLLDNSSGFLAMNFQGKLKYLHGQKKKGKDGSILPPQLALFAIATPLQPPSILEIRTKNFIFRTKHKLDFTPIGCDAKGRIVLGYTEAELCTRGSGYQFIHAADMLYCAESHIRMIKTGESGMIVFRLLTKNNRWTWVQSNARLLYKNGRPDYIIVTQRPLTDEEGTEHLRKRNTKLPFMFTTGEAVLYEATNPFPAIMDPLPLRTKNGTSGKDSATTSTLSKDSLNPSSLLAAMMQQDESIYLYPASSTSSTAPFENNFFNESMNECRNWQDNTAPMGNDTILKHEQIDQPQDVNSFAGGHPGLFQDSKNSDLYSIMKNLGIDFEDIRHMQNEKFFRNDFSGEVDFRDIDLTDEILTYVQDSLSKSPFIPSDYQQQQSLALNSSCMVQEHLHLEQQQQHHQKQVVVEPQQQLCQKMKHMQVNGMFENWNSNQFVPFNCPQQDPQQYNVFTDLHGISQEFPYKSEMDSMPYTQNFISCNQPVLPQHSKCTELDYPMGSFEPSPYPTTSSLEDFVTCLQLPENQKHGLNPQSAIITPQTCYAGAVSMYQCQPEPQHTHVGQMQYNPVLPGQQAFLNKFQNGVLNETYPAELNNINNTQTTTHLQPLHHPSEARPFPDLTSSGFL
Sequence of Peroxisome proliferator-activated receptor gamma (Homo sapiens) (P37231 whole entry, looked up): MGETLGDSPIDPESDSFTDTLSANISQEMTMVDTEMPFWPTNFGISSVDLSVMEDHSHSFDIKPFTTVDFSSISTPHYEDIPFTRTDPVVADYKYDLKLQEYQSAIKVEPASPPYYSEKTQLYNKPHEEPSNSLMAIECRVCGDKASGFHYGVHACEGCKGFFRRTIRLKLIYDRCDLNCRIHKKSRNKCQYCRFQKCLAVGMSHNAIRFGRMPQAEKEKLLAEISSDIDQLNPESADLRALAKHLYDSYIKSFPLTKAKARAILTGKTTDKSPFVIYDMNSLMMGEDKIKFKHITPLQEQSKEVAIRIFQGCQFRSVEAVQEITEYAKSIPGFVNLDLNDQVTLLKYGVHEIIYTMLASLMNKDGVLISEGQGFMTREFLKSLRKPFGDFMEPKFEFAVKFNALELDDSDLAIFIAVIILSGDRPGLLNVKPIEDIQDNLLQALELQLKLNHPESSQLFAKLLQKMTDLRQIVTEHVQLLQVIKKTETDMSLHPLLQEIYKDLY

For `CCOc1ccc(NC(N)=O)cc1`, the Potency result in assay [1], in assay [2], in assay [4], in [5], in [6] and in assay [7] was “inactive” in each case. The Potency result in assay [8] and in assay [10] was “inactive” throughout. The result in [3] and in [9] was inactive.
With `COc1cc(Cl)ccc1Cl`, the Potency result in assay [1], in assay [2], in assay [4], in assay [5], in assay [6] and in [7] was “inactive” each time. Besides, the Potency entry in [8] and in assay [10] was “inactive” each time. For the same compound, the result in [3] and in assay [9] was inactive.
In the case of `CCCCC1CCC(=O)O1` (configuration not stated), the Potency result in [1], in assay [2], in assay [4], in assay [5], in assay [6] and in [7] was “inactive” each time. Moreover, the Potency result in [8] and in assay [10] was “inactive” throughout. The call in assay [3] and in assay [9] was inactive.
In the case of `CN1CCN(c2c(F)cc3c(=O)c(C(=O)O)cn(CCF)c3c2F)CC1`, the Potency entry in assay [1], in assay [2], in assay [4], in assay [5], in [6] and in assay [7] was “inactive” throughout. Also, the Potency result in assay [8] and in assay [10] was “inactive” in each case. Moreover, the call in assay [3] and in assay [9] was inactive.
Take `FC(F)(F)C(Cl)(Cl)Cl`: the Potency result in [1], in assay [2], in assay [4], in assay [5], in assay [6] and in assay [7] was “inactive” throughout. In addition, the Potency entry in assay [10] was “inactive”. In addition, the compound was classed as inactive in assay [3] and in [9].
For the compound `Cc1cc2nc(N)sc2cc1C`, the Potency result in assay [1], in assay [4], in assay [5], in assay [6], in [7] and in assay [8] was “inactive” in each case. Moreover, in assay [10], the Potency entry is “inactive”. Besides, the Potency in [2] is 6.17 µM (active). Moreover, the call in [3] and in assay [9] was inactive.
In the case of `CC(C)(C)c1cccc(O)c1`, the Potency entry in assay [1], in assay [2], in [4], in assay [5], in assay [6] and in assay [7] was “inactive” each time. Moreover, the Potency result in assay [8] was “inactive”. Further, the compound was called inactive in assay [3] and in assay [9].
Consider `CCCCNCCCC`, for which the Potency entry in assay [1], in [2], in [4], in assay [5], in assay [6] and in assay [7] was “inactive” throughout. The Potency entry in [8] and in [10] was “inactive” throughout. For the same compound, the result in [3] and in [9] was inactive.
As for `O=C1N(c2ccccc2)c2ccccc2C1(Cc1ccncc1)Cc1ccncc1`, the Potency result in assay [1], in [2], in assay [4], in assay [5], in assay [6] and in [8] was “inactive” each time. Further, the compound was classed as inactive in assay [3] and in assay [9].
As to `CCc1nnc(NS(=O)(=O)c2ccc(N)cc2)s1`, the Potency entry in assay [1], in assay [2], in assay [4], in [5], in assay [6] and in assay [7] was “inactive” throughout. Besides, the Potency result in assay [8] and in assay [10] was “inactive” in each case. Moreover, the result in [3] and in assay [9] was inactive.
For `CC1=CC(=O)CC(C)(C)C1=O`, the Potency entry in assay [1], in [2], in [4], in [5], in assay [6] and in assay [8] was “inactive” each time. Moreover, the Potency entry in assay [10] was “inactive”. Besides, the result in assay [3] and in assay [9] was inactive.
Regarding `ICCc1ccccc1`, the Potency result in assay [1], in assay [2], in assay [4], in assay [5], in assay [6] and in assay [7] was “inactive” each time. Moreover, the Potency result in [8] and in [10] was “inactive” each time. The compound was called inactive in assay [3] and in [9].
Regarding `CC1(C)C(=O)N(Cl)C(=O)N1Br`, the Potency result in [1], in [2], in assay [4], in assay [5], in assay [6] and in assay [8] was “inactive” each time. Also, the Potency result in assay [10] is “inactive”. For the same compound, the call in assay [3] and in [9] was inactive.
For the compound `CCC(=O)O[C@]1(C(=O)SCF)[C@H](C)C[C@H]2[C@@H]3C[C@H](F)C4=CC(=O)C=C[C@]4(C)[C@@]3(F)[C@@H](O)C[C@@]21C`, the Potency entry in [1], in assay [2], in assay [4], in assay [5], in [6] and in assay [7] was “inactive” throughout. Moreover, the Potency entry in assay [8] and in [10] was “inactive” throughout. Also, the call in [3] and in assay [9] was inactive.
Consider `CCCCCCCCCC#N`, for which the Potency entry in assay [1], in assay [2], in [4], in assay [5], in assay [6] and in [7] was “inactive” throughout. In addition, the Potency entry in assay [10] is “inactive”. The compound was classed as inactive in assay [3].
For `Cc1ncc(CO)c(CN)c1O`, the Potency entry in assay [1], in assay [2], in [4], in assay [5], in assay [6] and in assay [8] was “inactive” each time. In addition, the Potency result in [10] was “inactive”. Besides, the result in assay [3] and in assay [9] was inactive.
On to `CO[Si](C)(C)OC`, for which the Potency result in assay [1], in [2], in assay [4], in assay [5], in [6] and in assay [7] was “inactive” throughout. Moreover, the Potency result in [8] and in assay [10] was “inactive” in each case. In addition, the outcome in assay [3] was inactive.
`O=C(O)C(=O)Cc1c[nH]c2ccccc12`: the Potency entry in assay [1], in [4], in [5], in assay [6], in [8] and in assay [10] was “inactive” throughout. The Potency is 6.11 µM (active) in assay [2] and 27.3 µM (active) in [7]. The outcome in [3] and in [9] was inactive.
As for `CN(C)CCOc1ccccc1Cc1ccccc1`, the Potency entry in [1], in assay [2], in [4], in assay [5], in assay [6] and in assay [7] was “inactive” in each case. Also, the Potency result in assay [8] and in assay [10] was “inactive” each time. The compound was called inactive in assay [3] and in [9].
On to `CO[C@@]1(NC(=O)CSCC#N)C(=O)N2C(C(=O)O)=C(CSc3nnnn3C)CS[C@@H]21`, for which the Potency result in assay [1], in assay [2], in assay [4], in [5], in [6] and in assay [7] was “inactive” throughout. Moreover, the Potency result in [8] and in [10] was “inactive” each time. Further, the compound was called inactive in [3] and in [9].
As for `Cc1ccc([N+](=O)[O-])c(N)c1`, the Potency entry in assay [1], in [2], in assay [4], in assay [5], in assay [6] and in assay [7] was “inactive” throughout. Moreover, the Potency result in assay [8] and in assay [10] was “inactive” each time. The call in assay [3] and in assay [9] was inactive.
In the case of `CCN(CC)CCNC(=O)COc1ccc(Cl)cc1`, the Potency result in assay [1], in assay [2], in assay [4], in assay [5], in [6] and in assay [7] was “inactive” in each case. The Potency result in assay [10] is “inactive”. Further, the compound was called inactive in assay [3] and in [9].
For `CC(=O)Nc1ccc(C)c(Cl)c1`, the Potency result in assay [1], in assay [2], in assay [4], in assay [5], in assay [6] and in assay [7] was “inactive” each time. For the same compound, the Potency result in assay [8] and in assay [10] was “inactive” in each case. The compound was classed as inactive in assay [3] and in [9].
As to `CC(C)C(=O)OC/C=C/c1ccccc1`, the Potency result in [1], in assay [2], in assay [4], in [5], in [6] and in assay [7] was “inactive” each time. The Potency entry in assay [10] was “inactive”. Also, the call in assay [3] was inactive.
On to `Nc1cccc(S(=O)(=O)O)c1`, for which the Potency entry in [1], in assay [2], in assay [4], in assay [5], in [6] and in assay [7] was “inactive” each time. Further, the Potency entry in [8] and in assay [10] was “inactive” throughout. The outcome in [3] and in [9] was inactive.
